# Laboratory results published in PubChem BioAssay (NCATS).
# Unmarked numbers belong to inactive results. Results filed as inconclusive are left out. Where a call stands in place of a potency, no number is given. Active and inactive are the calls of the source. Calls come from the whole dose curve; as a rule, active = well fitted curve in the direction sought with a large enough effect; inconclusive = small, poorly fitted or top-dose-only effect, or another doubt; inactive = no such curve, though single readings can be large; an effect the other way counts as inactive or inconclusive.
# Assays:
# [1] = qHTS for Inhibitors of Plasmodium falciparum (DD2) proliferation (AID 504314);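 note: parasite DNA measured by SYBR Green fluorescence after red cell lysis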
# How it was run: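 Erythrocytes infected with P. falciparum (0.3% parasitemia, 2.5% hematocrit final) were incubated with compounds for 72 h at 37C, 5% CO2. Parasite DNA was detected by SYBR Green I fluorescence after saponin/Triton lysis, normalized to artemisinin (0.29 uM) and DMSO controls.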
# [2] = qHTS for Inhibitors of Plasmodium falciparum (GB4) proliferation (AID 504315); note: nearly all actives have a fitted effect of over 50% in size; note: potency is the fitted concentration of half-maximal effect
# How it was run: (§1)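 Erythrocytes infected with P. falciparum line (0.3% parasitemia, 2.5% hematocrit final) incubated with compounds 72 h at 37 °C, 5% CO2; SYBR Green lysis buffer added, fluorescence read next day. Normalized to 0.29 uM artemisinin and DMSO.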
# [3] = qHTS for Inhibitors of Plasmodium falciparum (7G8) proliferation (AID 504316); note: nearly all actives have a fitted effect of over 65% in size; note: potency is the fitted concentration of half-maximal effect
# How it was run: as §1
# [4] = qHTS for Inhibitors of Plasmodium falciparum (HB3) proliferation (AID 504318); note: nearly all actives have a fitted effect of over 60% in size
# How it was run: as §1
# [5] = qHTS for Inhibitors of Plasmodium falciparum (CP250) proliferation (AID 504320)
# How it was run: as §1
# [6] = target: Cytochrome P450 2C9 (Homo sapiens) (UniProt P11712); experiment: qHTS Assay for Inhibitors and Substrates of Cytochrome P450 2C9 (AID 883); note: nearly all actives have a fitted effect of over 60% in size
# How it was run: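 Signal: luciferase luminescence reporting luciferin produced by CYP2C9. Conditions: 10nM enzyme, Luciferin-H 100uM at KM, 25mM KPO4, 37C, 60 min NADPH-driven reaction. Reference: 57uM sulphaphenazole as 100% inhibition.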
# [7] = target: Cytochrome P450 3A4 (Homo sapiens) (UniProt P08684); experiment: qHTS Assay for Activators of Cytochrome P450 3A4 (AID 885); note: nearly all actives have a fitted effect of over 65% in size
# How it was run: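 20nM CYP3A4 + 25uM Luciferin-PPXE (=KM), 200mM KPO4; cpd 10 min RT; NADPH regen, 60 min RT; stop w/ detection buffer, 20 min; luminescence. Normalized to 57 uM ketoconazole.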
# Sequence of Cytochrome P450 2C9 (Homo sapiens) (P11712 whole entry, looked up): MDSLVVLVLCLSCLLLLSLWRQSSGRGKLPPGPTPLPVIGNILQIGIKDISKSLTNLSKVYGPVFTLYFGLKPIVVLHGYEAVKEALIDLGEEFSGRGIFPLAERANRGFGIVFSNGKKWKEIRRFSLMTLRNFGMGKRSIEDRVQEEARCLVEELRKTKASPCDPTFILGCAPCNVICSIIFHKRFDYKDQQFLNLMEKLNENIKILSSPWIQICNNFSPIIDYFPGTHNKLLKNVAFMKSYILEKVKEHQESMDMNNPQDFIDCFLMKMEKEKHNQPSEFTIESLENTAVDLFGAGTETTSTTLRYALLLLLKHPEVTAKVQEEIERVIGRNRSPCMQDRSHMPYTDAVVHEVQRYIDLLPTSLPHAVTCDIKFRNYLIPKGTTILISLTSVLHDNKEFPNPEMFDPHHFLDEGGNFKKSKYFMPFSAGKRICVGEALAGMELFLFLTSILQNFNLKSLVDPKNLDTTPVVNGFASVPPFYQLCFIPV
# Sequence of Cytochrome P450 3A4 (Homo sapiens) (P08684 whole entry, looked up): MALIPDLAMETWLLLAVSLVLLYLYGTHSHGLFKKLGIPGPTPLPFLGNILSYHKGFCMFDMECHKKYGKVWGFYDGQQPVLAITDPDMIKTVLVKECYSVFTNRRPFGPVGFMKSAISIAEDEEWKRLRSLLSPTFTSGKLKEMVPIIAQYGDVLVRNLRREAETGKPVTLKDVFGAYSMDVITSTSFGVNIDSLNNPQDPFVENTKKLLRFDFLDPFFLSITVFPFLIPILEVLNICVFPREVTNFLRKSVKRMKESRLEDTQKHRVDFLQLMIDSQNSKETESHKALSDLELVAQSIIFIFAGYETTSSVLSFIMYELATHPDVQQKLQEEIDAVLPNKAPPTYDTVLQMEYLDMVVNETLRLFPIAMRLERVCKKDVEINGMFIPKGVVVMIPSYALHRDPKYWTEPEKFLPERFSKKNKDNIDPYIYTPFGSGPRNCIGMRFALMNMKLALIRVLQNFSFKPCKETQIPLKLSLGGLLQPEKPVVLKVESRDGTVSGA
compound,measurement,setting,value
CC1(OC(=O)C2CCCC2)C(=O)C=C2C=C(c3ccsc3)N(c3ccc(CO)cc3)C=C2C1=O (stereo not given),Potency,[1],inactive
same,Potency,[2],inactive
same,Potency,[3],inactive
same,Potency,[4],inactive
same,Potency,[5],inactive
COC(=O)C1=C(C(=O)OC)[C@@H]2Nc3ccccc3[C@@]23C[C@@H](C(=O)OC)N(C(=O)c2ccco2)C3=N1,Potency,[1],inactive
same,Potency,[2],inactive
same,Potency,[3],inactive
same,Potency,[5],inactive
COC(=O)N1CCc2cc(OC)c(OC)cc2C1Cc1ccc(OC)cc1 (stereo not given),Potency,[6],inactive
same,"activity change, positive = activation",[7],-32.2% [at 11.4 µM]
C[C@H]1Cc2c(COc3ccccc3)nc3c(c2CO1)CN(S(=O)(=O)c1ccc(C#N)cc1)CC3,Potency,[1],inactive
same,Potency,[2],inactive
same,Potency,[5],inactive
COC(=O)[C@@H]1[C@@H](C)N(CCc2cc(OC)c(OC)c(OC)c2)C(=O)N[C@H]1c1ccccc1,Potency,[1],inactive
same,Potency,[2],inactive
same,Potency,[4],inactive
same,Potency,[5],inactive
COC(=O)C1=C(C(=O)OC)[C@@H]2N(C)c3ccccc3[C@@]23C[C@@H](C(=O)OC)N(S(=O)(=O)c2ccc4c(c2)OCCN4C)C3=N1,Potency,[1],inactive
same,Potency,[2],2.39 µM (active)
same,Potency,[5],inactive
CC(C)(C)N1C(=O)[C@@H]2[C@H]3[C@H](O)[C@H](O)CC(=NOCc4ccccc4)[C@H]3CC[C@H]2C1=O,Potency,[1],inactive
same,Potency,[2],inactive
same,Potency,[5],inactive
COC(=O)CCC(=O)OC1(C)C(=O)C2=CN(Cc3ccco3)C(c3ccc(OC)cc3)=CC2=C(Br)C1=O (stereo not given),Potency,[1],inactive
same,Potency,[2],inactive
same,Potency,[5],inactive
CC(=O)C1=C(C)N(Cc2ccccc2)C(=O)N[C@H]1c1ccco1,Potency,[1],inactive
same,Potency,[2],inactive
same,Potency,[5],inactive
CCCCc1nc2c(c3c1C[C@H](C)OC3)CN(C(=O)Cc1cccc(OC)c1)CC2,Potency,[1],inactive
same,Potency,[2],inactive
same,Potency,[4],inactive
same,Potency,[5],inactive
C=CCN1c2ccccc2[C@]23C[C@@H](C(=O)OC)N(S(=O)(=O)c4ccc(Br)cc4)C2=NC(C(=O)OC)=C(C(=O)OC)[C@H]13,Potency,[1],inactive
same,Potency,[3],inactive
CC#CCN1c2ccccc2[C@]23CCC(=O)N(CCCOC(C)C)C2=NC(C(=O)OC)=C(C(=O)OC)[C@H]13,Potency,[1],inactive
same,Potency,[2],inactive
same,Potency,[5],inactive
CCCCS(=O)(=O)N1C2=NC(C(=O)OC)=C(C(=O)OC)[C@@H]3N(C)c4ccc(OC)cc4[C@]23C[C@H]1C(=O)OC,Potency,[1],inactive
same,Potency,[2],inactive
same,Potency,[5],inactive
CC1(OC(=O)CCc2ccccc2)C(=O)C=C2C=C(c3ccc(C#N)cc3)N(CCc3c[nH]c4ccccc34)C=C2C1=O (stereo not given),Potency,[1],inactive
same,Potency,[2],inactive
same,Potency,[5],inactive
COc1cccc([C@@H]2Oc3ccc(Br)cc3C(=O)[C@@H]2OC(=O)Nc2ccc(OC(F)F)cc2)c1,Potency,[1],inactive
same,Potency,[2],inactive
same,Potency,[5],inactive
C=CC1=C2C=C(C3CC3)N(Cc3ccco3)C=C2C(=O)C(C)(OC(=O)c2ccco2)C1=O (stereo not given),Potency,[1],inactive
same,Potency,[2],inactive
same,Potency,[4],inactive
same,Potency,[5],inactive
CCCCc1nc2c(c3c1C[C@H](C)OC3)CN(C(=O)NCCCC(=O)OCC)CC2,Potency,[1],inactive
same,Potency,[2],inactive
same,Potency,[5],inactive
COC(=O)C1=C(C(=O)OC)[C@@H]2Nc3ccccc3[C@@]23C[C@@H](C(=O)OC)N(C(=O)c2ccc(Br)cc2)C3=N1,Potency,[1],inactive
same,Potency,[2],inactive
same,Potency,[4],inactive
same,Potency,[5],inactive
CCCCS(=O)(=O)N1C2=NC(C(=O)OC)=C(C(=O)OC)[C@@H]3Nc4ccccc4[C@]23C[C@H]1C(=O)OC,Potency,[1],inactive
same,Potency,[2],inactive
same,Potency,[5],inactive
CCCCC1=CC2=CC(=O)C(C)(OC(=O)CC)C(=O)C2=CN1c1ccncc1 (stereo not given),Potency,[1],inactive
same,Potency,[2],inactive
same,Potency,[5],inactive
CC#CCN1c2ccccc2[C@]23C[C@@H](C(=O)OC)N(C(=O)c4cc(C)oc4C)C2=NC(C(=O)OC)=C(C(=O)OC)[C@H]13,Potency,[1],inactive
same,Potency,[3],1.51 µM (active)
CC1(OC(=O)CCc2ccccc2)C(=O)C=C2C=C(c3ccc(C#N)cc3)N(C3CCCC3)C=C2C1=O (stereo not given),Potency,[1],inactive
same,Potency,[2],inactive
same,Potency,[5],inactive
COC(=O)CCCC1=CC2=C(c3ccccc3)C(=O)C(C)(OC(=O)C3CCCC3)C(=O)C2=CN1CC(C)C (stereo not given),Potency,[1],inactive
same,Potency,[2],inactive
same,Potency,[4],inactive
same,Potency,[5],inactive
C[C@H]1Cc2c(-c3ccccc3)nc3c(c2CO1)CN(C(=O)c1cc(I)ccc1F)CC3,Potency,[1],inactive
same,Potency,[2],inactive
same,Potency,[5],inactive
COC(=O)CCCC1=CC2=C(c3ccccc3)C(=O)C(C)(OC(=O)C3CCCC3)C(=O)C2=CN1CCCOC(C)C (stereo not given),Potency,[1],inactive
same,Potency,[2],inactive
same,Potency,[5],inactive
C=CCN1c2ccccc2[C@]23C[C@@H](C(=O)OC)N(S(=O)(=O)c4c(C)noc4C)C2=NC(C(=O)OC)=C(C(=O)OC)[C@H]13,Potency,[1],inactive
same,Potency,[2],inactive
same,Potency,[5],inactive
C=CCN1c2ccccc2[C@]23C[C@@H](C(=O)OC)N(S(=O)(=O)c4ccc5c(c4)OCCN5C)C2=NC(C(=O)OC)=C(C(=O)OC)[C@H]13,Potency,[1],inactive
same,Potency,[3],1.69 µM (active)
